According to the supplement of paper PMC6555819:

What was measured:
Experiment in all cases: PBM binding z-score (relative to random genomic background probes); higher = stronger binding; sequences stand for … in GC…GCGATTGACAGCGTAGAATGAAGG
[1] = system: RARb homodimer (NR concentration 270 nM)
In short: (§1)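 Ligand-free nuclear receptor dimers were applied to custom Agilent 4×180K protein-binding microarrays whose double-stranded probes carried direct-repeat seeds, single-nucleotide variants, half-site ablations and random human genomic background sequences in 34-nt variable regions. Incubation lasted 1 h. Binding z-scores were computed against the random background probes from regression-normalized fluorescence.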

[2] = system: RARg:RXRa (NR concentration 270 nM, RXRa partner concentration 90 nM)
In short: as §1

[3] = system: RARg homodimer (NR concentration 270 nM)
In short: as §1

[4] = system: RXRa DBDmut IVT, anti-RXR (DBD mutation: RXRa K156A/R161A, NR concentration 90 nM)
In short: as §1

[5] = system: RXRa homodimer (NR concentration 180 nM)
In short: as §1

[6] = system: THRa:RXRa (NR concentration 90 nM, RXRa partner concentration 90 nM)
In short: as §1

[7] = system: THRa homodimer (NR concentration 90 nM)
In short: as §1

[8] = system: VDR:RXRa (NR concentration 270 nM, RXRa partner concentration 90 nM)
In short: as §1

[9] = system: VDR homodimer (NR concentration 270 nM)
In short: as §1

Sequence | PBM binding z-score [1] | PBM binding z-score [2] | PBM binding z-score [3] | PBM binding z-score [4] | PBM binding z-score [5] | PBM binding z-score [6] | PBM binding z-score [7] | PBM binding z-score [8] | PBM binding z-score [9]
ATATCTAGGTAAAAGTTCAGTGAATCCCGAGGAT | 2.58 | 2.11 | 2.05 | 0.832 | 1.62 | 1.38 | 0.52 | 1.59 | 2.01
CTAACTAGGTCAAGGTCAAAGTCGGTTTGTGCCA | 5.03 | 5.89 | 6.45 | 3.03 | 5.12 | 4.19 | 3.77 | 5.07 | 3.88
CGAACTAGGTCACCGGGACAGTGAAGAGGTTGGA | 3.62 | 4.73 | 5.23 | 1.41 | 3.62 | 3.75 | 1.79 | 2.52 | 0.333
CCGAGTACGTTACGAGGGGGCATTCAGTGCGAAT | 1.5 | 1.85 | 1.41 | 3.95 | 1.17 | 2.36 | 0.395 | 4.15 | 4.78
CAAAATAGGTCAAGGTCAAAGTCGGTTTGTGCCA | 5.46 | 6.53 | 7.1 | 2.89 | 6.48 | 4.48 | 3.55 | 5.51 | 3.72
CCTTACGGGTCAGGAGGTTATAGCACGACGAGCG | 3.15 | 4.9 | 4.22 | -0.195 | 4.96 | 2.37 | 0.0139 | 3.14 | 0.418
CGAACTAGCTCAAAGGACAGTGAAAGGCGACGTA | 0.955 | 0.138 | 0.6 | -0.347 | -0.119 | 0.0409 | -0.622 | -0.564 | -0.00865
AGAGTGAGGTTACCAAAGATCAGGGAAACGCTTG | 1.61 | 2.25 | 1.78 | 0.473 | 2.81 | 2.84 | 1.16 | 1.64 | 0.671
CCGAGTAGGTTACGAGGGGGCATTGAGTGCGAAT | 1.96 | 3.29 | 2.3 | 1.46 | 2.21 | 3.98 | 0.378 | 6.16 | 3.76
CTCGAAAGGTCGTGCTTAGGTGAGTATACCAAAC | 3.07 | 5.09 | 3.82 | 2.24 | 4.91 | 4.2 | 1.11 | 3.36 | 1.05
TCGAGTAGGTTACGGGGGCATTCCGGGATGAAGA | 2.02 | 3.36 | 2.56 | 1.49 | 2.87 | 3.7 | 0.954 | 3.83 | 2.67
CAAAATAGGTCAAGAGGTCAAAGTCCGCTTCCCG | 6.03 | 8.39 | 7.82 | 2.72 | 8.82 | 4.28 | 1.76 | 6.53 | 3.91
CAAACTAGGTCACGAAAGGTCAAAGTTGAATGAC | 6.02 | 8.01 | 8.58 | 2.59 | 8.85 | 5.01 | 2.88 | 6.81 | 3.89
TCGAGTAGGTTACGGGGACATTCAGGGATGAAGA | 1.42 | 1.26 | 1.01 | 0.561 | 1.09 | 2.77 | 1.57 | 1.27 | 1.1
CTATGTAGGTTAAGGGGGTCATTCGGTTTGAAAG | 3.85 | 5.36 | 3.97 | 2.56 | 5.74 | 3.79 | 1.93 | 7.56 | 6.78
CCTACTGGGCCATTCAGAGGTCACTGATCATATG | 4.51 | 4.5 | 3.57 | 0.354 | 3.71 | 3.48 | 1.72 | 3.58 | 1.85
CCGAGTAGCTTACGAGGGGGCATTCAGTGCGAAT | 1 | 1.05 | 0.544 | 1.5 | 0.627 | 1.8 | -0.07 | 3.41 | 2.86
ATATGTAGGTTAGGGTCATTCATAAAGTAGGGAA | 3.59 | 4.05 | 3 | 2.76 | 5.31 | 4.21 | 3.65 | 4.67 | 4.32
CGTCAAAGTTCATGGTAACGTAACAGAAAGCAGC | 4.04 | 5.3 | 5.92 | 4.79 | 4.53 | 1.98 | -0.212 | 4.33 | 4.64
ATATGTAGCTTAGGGTCATTCAGAAAGTAGGGAA | 2.97 | 3.71 | 2.73 | 2.16 | 4.87 | 4.07 | 3.15 | 4.27 | 3.71
TAGAGTAGGTTACGGGGGCATTCAGGGATGAAGA | 2.5 | 3.43 | 2.77 | 2.08 | 3.21 | 3.99 | 1.75 | 4.09 | 3.81
CGAACTAGGTCACCAGGACAGAGAAGAGGTTGGA | 3.46 | 4.58 | 5.47 | 1.79 | 3.97 | 3.37 | 1.89 | 2.04 | 0.617
GCTGCTAGGTCAGGATGGTCAGCTAACGGGTACG | 2.65 | 2.65 | 3.23 | 0.0831 | 1.18 | 1.7 | 0.189 | 0.56 | 0.124
ACCAGCAGGCCAAGGGTCACTCAAGATTAGTCCG | 3.61 | 4.08 | 3.49 | 0.237 | 4.04 | 2.63 | 0.148 | 2.47 | 1.1
CGTCAACGTTCAACTAAGGTAACGTAAAGCACGC | 0.8 | 0.496 | 0.603 | 0.449 | 0.587 | 3.84 | 1.68 | 0.25 | 0.137
CCGAGTAGGTTACGAGGGGGCTTTCAGTGCGAAT | 0.961 | 1.85 | 1.36 | 0.879 | 1.08 | 2.33 | 0.299 | 2.13 | 0.538

Sequence | PBM binding z-score [1] | PBM binding z-score [2] | PBM binding z-score [3] | PBM binding z-score [4] | PBM binding z-score [5] | PBM binding z-score [6] | PBM binding z-score [7] | PBM binding z-score [8] | PBM binding z-score [9]
CCAACTAGGTCACCAGGACAGTGAAGAGGTTGGA | 3.74 | 4.53 | 5.37 | 1.24 | 3.51 | 3.37 | 1.89 | 1.99 | 0.883
CCTGCTAGGTCTATGGTCAGCTAAAGCAGCTCGC | 0.163 | -0.335 | -0.344 | 0.301 | -0.345 | -0.0563 | -0.394 | -0.536 | -0.594
ATATGTAGGTTAGGGTCATTCGGAAAGTAGGGAA | 3.62 | 4.07 | 3.15 | 2.51 | 5.06 | 4.16 | 3.3 | 4.45 | 4.24
CGAACTAGGTCAAAGGACAGTGGAAGGCGACGTA | 3.07 | 3.62 | 4.31 | 1.4 | 2.94 | 2.5 | 0.274 | 1.21 | 0.241
GCTGCTAGGTCAGGTTGGTCGGCTAACGGGTACG | 2.31 | 2.38 | 3.52 | -0.206 | 0.882 | 1.5 | 0.491 | 0.166 | 0.0919
ACTAGTTGGTAAGCTGAGGTCACACACAATTCGG | 4.01 | 3.45 | 2.93 | 1.25 | 3.57 | 4.52 | 5.19 | 3.71 | 3.29
CGTTCAAGGTCATAGGAGGTCAGTGAAGACAGAT | 5.77 | 7.11 | 7.22 | 4.47 | 6.46 | 5.23 | 3.63 | 6.67 | 5.25
CTATGTAGTTTAAGGGGGTCATTCAGTTTGAAAG | 3.89 | 4.53 | 3.58 | 3.27 | 5.05 | 3.79 | 2.91 | 6.94 | 7.03
TCTTGTAGATCAAAGCTTAAGAAAGCCGAAGCCT | -0.931 | -0.422 | -0.665 | 0.503 | -0.173 | -0.444 | -1.01 | -0.115 | -0.74
CGTCCAAGGTCATAAGAGGTCAGTGAAGACAGAT | 5.16 | 7.1 | 7.88 | 4.16 | 7.05 | 5.23 | 3.25 | 6.96 | 5.57
CCGAGTAGGCTACGAGGGGGCATTCAGTGCGAAT | 0.928 | 1.09 | 0.795 | 0.409 | 0.458 | 1.79 | -0.405 | 3.16 | 2.19
CAAACTAGGTCAAAGGTCAAGGTCGAGCCAACCA | 5.8 | 8.92 | 7.7 | 3.18 | 9.96 | 4.92 | 2.98 | 6.86 | 3.42
CCGTGTAGGTTACGAGGGGGCATTCAGTGCGAAT | 2.58 | 3.76 | 3.23 | 1.74 | 2.46 | 4.03 | 1.23 | 5.7 | 3.94
ATGGAAAGGTCGTGAGGTGAGTATACAGAAAGGC | 3.62 | 4.95 | 4.67 | 1.52 | 5.97 | 3.82 | 2.1 | 4 | 1.72
CTATGTAGGTTAAGTGGGTCATTCAGTTTGAAAG | 2.4 | 1.97 | 1.95 | 0.703 | 1.73 | 1.97 | 0.347 | 4.99 | 2.29
TCTTATAGATCAATAGAGGTTAAGAAAGTGCGCT | 1.22 | 1.04 | 0.633 | 0.906 | 1.75 | 2.49 | 0.125 | 2.03 | 0.336
ATGTGTAGGTTAGGGTCATTCAGAAAGTAGGGAA | 3.9 | 4.4 | 3.74 | 2.52 | 5.52 | 4.17 | 3.9 | 4.65 | 4.18
CGAACTAGGTCACCAGGAAAGTGAAGAGGTTGGA | 3.18 | 4.45 | 5.45 | 1.53 | 3.53 | 2.91 | 1.04 | 1.66 | 0.43
TGAATGAGGTGAAAGATCAGGGAACGTGGCGTCG | 0.154 | 1.51 | 0.868 | -0.365 | 2.17 | 2.78 | 0.878 | 0.449 | -0.213
ATCGAACGGTCGAGGTGAGTATAGAGAAAGGGAA | 0.591 | 0.56 | 1.16 | -0.533 | 0.211 | 1.06 | 0.0248 | -0.335 | -0.386
ACTTACGGGTCAACGAAGTTATAGCACGCGTATA | 3.02 | 5.31 | 4.65 | 1.66 | 5.31 | 2.78 | -0.0625 | 4.19 | 0.948
ATCTCTAGGTAAAGTTCAGCGAAAGATCGATAGA | 2.94 | 2.55 | 2.95 | 1.25 | 1.9 | 1.41 | 0.214 | 1.84 | 1.66
CCTACTGGGCCAAAAAGGCCATTGATGCCGATAA | 0.855 | 0.216 | 0.242 | -0.537 | -0.173 | 0.0885 | -0.514 | 0.326 | -0.0566
GATCCAGGGTCAGCTAGAGGCCAGAGTATGGAAA | 3.27 | 6.7 | 4.6 | 0.756 | 4.34 | 3.09 | -0.172 | 3.16 | 0.674
ATATGTATGTTAGGGTCATTCAGAAAGTAGGGAA | 3.03 | 3.74 | 2.71 | 2.73 | 4.9 | 4.06 | 3.17 | 4.38 | 3.27
ATATTTAGGTTAGGGTCATTCAGAAAGTAGGGAA | 3.47 | 4.06 | 3.55 | 2.76 | 4.71 | 4.2 | 3.85 | 4.6 | 4.22
